# Assay results taken from PubChem BioAssay AID1053188 (Broad Institute, 2014).
# Values joined by “and” are separate entries in the source; they are usually repeats but may differ in a detail not shown here. Equal entries are not always repeated. Screen size: about 83,000 compounds; about 780 (0.94%) were called active. Many of the other results were omitted from the sample, so actives are more common in it than they were. A number with no mark means an inactive call.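 How the source made its calls: active means mean inhibition of at least 50% with a set share of replicates also reaching that level; inconclusive means no clear call, values can overlap the other calls; inactive means the rest.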
# Assay: inhibitors of CD40-induced NF-kB signaling, primary screen, BL2 cells, luciferase reporter, single point (AID 1053188);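 further: 0% = neutral control wells and 100% = IKK inhibitor VII at 50 µM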
# Settings: CD40L-induced, 4 h, at 10 µM, active compounds read high
row,SMILES,inhibition
1,CC(=O)N1C[C@@H]2C(c3ccc(Br)cc3)[C@H](C1)N2C (stereo not given in full),-3.1% and 2.67%
2,CC(=O)OC1C2(CC3N4C(=O)C5(CO)SSC4(CC31O)C(=O)N5C)OC(C)C(C)(C)C2=O (stereo not given),107% (active)
3,Cc1nn(-c2ccccc2)c(C)c1NC(=O)COC(=O)Cc1ccccc1,3.56%
4,N=c1ccccn1Cc1ccccc1,5.42%
5,CCC(C)(O)C(=O)OC1C(=O)OC2CC3C(C)=CC(=O)C(O)C3(C)C3C4(O)OCC23C1C(C)C4O (stereo not given),107% (active)
6,Cc1cc(C(=O)OCC(=O)Nc2c(F)cccc2F)c(C)n1C1CC1,-11.1%
7,Cc1nc2ccc(N3CCN(C)CC3)cc2nc1C,-20.7%
8,Cc1ccc(C(C)C)c(OCC(=O)N2CCN(CC(=O)N3CCOCC3)CC2)c1,-7.63%
9,c1ccc(CC2CCCCN2)cc1 (stereo not given),-1.33%
10,CCOC(=O)C1(CCc2ccccc2)CCN(Cc2ccco2)CC1,11.2%
